Structures are written as SMILES. Where “and” joins values, the source holds several entries; their conditions need not be identical. Equal values may be shown once. Records with an inconclusive call do not appear. Where a structure was tested more than once in an assay, its records may differ in their call. Calls of active or inactive are those of the source. Unless noted, calls follow the shape of the dose curve; as a rule, active = well fitted curve in the direction sought with a large enough effect; inconclusive = small, poorly fitted or top-dose-only effect, or another doubt; inactive = no such curve, though single readings can be large; an effect the other way counts as inactive or inconclusive. Where only a bound is given, the exact number is not on record here.

Test [1] deals with Cytochrome P450 1A2 (Homo sapiens) (UniProt P05177). Briefly: p450-cyp1a2 (AID 410; calls by dose curve; also: potency is read from the fitted curve at half-maximal effect). An outline of the steps: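 Luminescent readout of luciferin formed from Luciferin-ME by human CYP1A2; data normalized against complete inhibition by 57 uM furafylline. Enzyme 20nM, substrate 100uM at Km, 100mM KPO4 buffer, 60 min reaction at room temperature.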
Cytochrome P450 1A2 (Homo sapiens), sequence (P05177 whole entry, looked up): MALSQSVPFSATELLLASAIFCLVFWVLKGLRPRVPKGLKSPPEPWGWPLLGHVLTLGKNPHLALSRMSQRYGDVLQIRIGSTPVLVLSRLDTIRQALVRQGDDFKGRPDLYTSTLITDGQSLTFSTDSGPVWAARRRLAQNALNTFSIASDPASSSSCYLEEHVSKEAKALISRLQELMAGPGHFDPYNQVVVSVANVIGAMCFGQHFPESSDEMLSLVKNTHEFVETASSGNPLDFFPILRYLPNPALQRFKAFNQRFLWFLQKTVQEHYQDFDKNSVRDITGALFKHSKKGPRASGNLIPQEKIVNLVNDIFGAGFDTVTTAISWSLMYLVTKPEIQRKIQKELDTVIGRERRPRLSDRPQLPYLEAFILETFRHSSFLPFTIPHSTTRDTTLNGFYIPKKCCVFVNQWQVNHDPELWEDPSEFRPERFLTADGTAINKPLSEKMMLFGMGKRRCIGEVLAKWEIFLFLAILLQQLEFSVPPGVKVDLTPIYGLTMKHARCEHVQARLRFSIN
For test [2], the target named is Glucocorticoid receptor (Homo sapiens) (UniProt P04150). Description: GR-GFP Redistribution (AID 450;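 active = compounds whose dose series gives a full or clear partial fitted curve of increased nuclear translocation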; also: potency is read from the fitted curve at half-maximal effect). The note with it: U2OS GR-GFP nuclear translocation, laser cytometry, 2 h.
Glucocorticoid receptor (Homo sapiens), sequence (P04150 whole entry, looked up, the tested form may be a part): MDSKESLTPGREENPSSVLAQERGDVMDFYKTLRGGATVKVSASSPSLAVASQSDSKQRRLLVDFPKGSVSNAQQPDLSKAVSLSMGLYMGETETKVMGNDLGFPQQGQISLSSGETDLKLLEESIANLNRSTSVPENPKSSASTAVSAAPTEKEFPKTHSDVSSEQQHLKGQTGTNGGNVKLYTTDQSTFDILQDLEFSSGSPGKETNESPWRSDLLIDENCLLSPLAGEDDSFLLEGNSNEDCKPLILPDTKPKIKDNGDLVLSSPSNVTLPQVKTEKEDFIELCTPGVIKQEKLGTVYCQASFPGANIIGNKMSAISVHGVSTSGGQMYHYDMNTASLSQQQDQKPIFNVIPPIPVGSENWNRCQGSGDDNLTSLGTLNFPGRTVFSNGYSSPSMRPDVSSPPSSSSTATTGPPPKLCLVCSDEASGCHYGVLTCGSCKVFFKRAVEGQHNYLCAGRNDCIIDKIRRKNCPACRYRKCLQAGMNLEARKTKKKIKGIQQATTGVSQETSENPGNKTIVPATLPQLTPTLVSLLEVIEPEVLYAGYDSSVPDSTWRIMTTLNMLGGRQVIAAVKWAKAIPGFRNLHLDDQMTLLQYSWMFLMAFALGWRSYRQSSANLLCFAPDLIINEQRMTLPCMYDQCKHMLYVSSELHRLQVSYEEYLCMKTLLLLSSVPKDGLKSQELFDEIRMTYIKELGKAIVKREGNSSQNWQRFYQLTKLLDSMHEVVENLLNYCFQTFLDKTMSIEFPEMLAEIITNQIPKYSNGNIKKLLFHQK
Test [3] shares this target. Briefly: GR-EFC Redistribution (AID 451; calls by dose curve; also: potency is read from the fitted curve at half-maximal effect). The note with it: CHO-K1 GR-EFC translocation, beta-gal luminescence, 2 h. The gist of the method: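 CHO-K1 cells stably expressing nuclear-localized β-gal enzyme acceptor and GR fused C-terminally to the enzyme donor fragment; ligand-driven nuclear translocation restores β-gal by complementation. Compounds titrated up to 46 uM final, 2 h at 37 °C; luminescence read.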

For test [4], the target named is Cytochrome P450 3A4 (Homo sapiens) (UniProt P08684). Briefly: qHTS Assay for Activators of Cytochrome P450 3A4 (AID 885). Also: nearly all actives have a fitted effect of over 65% in size. The gist of the method:
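20nM CYP3A4 + 25uM Luciferin-PPXE (=KM), 200mM KPO4; cpd 10 min RT; NADPH regen, 60 min RT; stop w/ detection buffer, 20 min; luminescence. Normalized to 57 uM ketoconazole.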

Test [5] has as its target Ubiquitin carboxyl-terminal hydrolase 1 (Homo sapiens) (UniProt O94782). Briefly: Inhibitors of USP1/UAF1: Pilot qHTS (AID 504865). Also: nearly all actives have a fitted effect of over 35% in size. Also: potency is read from the fitted curve at half-maximal effect. The gist of the method: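 Enzyme-free wells gave the negative control, while test wells held 1nM USP1/UAF1 preincubated with compound for 15 min at room temperature. Ub-Rho at 150nM final started the reaction, and fluorescence at 480/540 nm was recorded kinetically.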
Background: Quantitative high-throughput screening tests each substance at several concentrations.

Test [6] addresses DNA dC->dU-editing enzyme APOBEC-3G (Homo sapiens) (UniProt Q9HC16). Description: qHTS for inhibitors of Vif-A3G interactions: Validation (AID 588379). Also: potency is read from the fitted curve at half-maximal effect. The gist of the method: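 HeLa cells stably expressing Vif and A3G-eYFP, 700 cells/well, incubated overnight at 37 deg C, then exposed to compound overnight at 37 deg C. Inhibition of Vif-mediated degradation read as increased yellow fluorescence (Ex 488/Em 500-530) by laser-scanning cytometry.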

In test [7] the test system is Zika virus NS2B-NS3 protease. Description: Primary screen GU AMC qHTS for Zika virus inhibitors (AID 1347154). Also: nearly all actives have a fitted effect of over 70% in size. The gist of the method:
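Unlinked Zika NS2B hydrophilic domain/NS3 protease domain noncovalent complex (25 nM final) in 10 mM Tris-HCl pH 8.0, 0.01% Tween 20, with AMC peptide substrate. Fluorescence (ex 340, em 450 nm) change over 15 min, room temperature; percent inhibition fitted to 4-parameter Hill equation.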

The nature of test [8]: Primary qHTS for small molecule stabilizers of the endoplasmic reticulum resident proteome: Secreted ER Calcium Modulated Protein (SERCaMP) assay (AID 1508630). An outline of the steps:
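GLuc-SERCaMP-expressing SH-SY5Y cells, pretreated 16 h with compound, are challenged with thapsigargin to empty ER calcium stores; after 4 h, coelenterazine is added directly to the medium and luminescence is imaged.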

Test [9] has as its target Mitogen-activated protein kinase 10 (Mus musculus) (UniProt Q61831). Description: JNK3 AlphaScreen Assay (AID 530; active = well fitted curve in either direction with a large enough effect, not every such curve was filed as active;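 also: kinase came from lysate of stimulated human HepG2 cells; signal reports phosphorylation of biotinylated GST-cJun 1-79 at Ser73 with 10 µM ATP; series mostly up to about 57 µM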). The gist of the method: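 Inhibitors reduce antibody binding to phosphorylated biotin-cJun, lowering AlphaScreen luminescence. Lysates from HepG2 cells pre-activated by IL-1beta plus TNF-alpha supplied JNK3; compounds were titrated.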
A general note: Bead proximity is the source of the signal in Alpha formats.

Test [10] addresses 3',5'-cyclic-AMP phosphodiesterase 4B (Homo sapiens) (UniProt Q07343). Briefly: qHTS Assay for Inhibitors of PDE-IV (AID 607; active = well fitted activation curve with a large enough effect in the main read-out, with a control signal flat, not every such curve was filed as active). An outline of the steps:
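ACTOne HEK293 cells carry a modified cAMP-gated CNG channel and express endogenous PDE4; plated 1000 cells/well, compounds up to 22.9 uM final. Membrane-potential dye fluorescence (ex 535/em 590) was read; parental cells received 10 uM forskolin + 100 uM RO 20-1724.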

Test [11] deals with Cytochrome P450 2D6 (Homo sapiens) (UniProt P10635). Description: qHTS Assay for Inhibitors and Substrates of Cytochrome P450 2D6 (AID 891). Also: potency is read from the fitted curve at half-maximal effect; nearly all actives have a fitted effect of over 60% in size. The gist of the method:
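Human CYP2D6 (5 nM) with 30 uM Luciferin-ME EGE (at Km) in 100 mM KPO4, compound preincubated 10 min, then NADPH regeneration system for 60 min at room temperature. Luciferin read by luminescence; normalized to 1.43 uM quinidine.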

The target in test [12] is Cytochrome P450 2C9 (Homo sapiens) (UniProt P11712). Description: qHTS Assay for Inhibitors and Substrates of Cytochrome P450 2C9 (AID 883). Also: potency is read from the fitted curve at half-maximal effect; nearly all actives have a fitted effect of over 60% in size. The gist of the method:
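Human CYP2C9 (10nM) hydroxylated Luciferin-H (100uM, at its KM) to luciferin in 25mM KPO4. Compound was preincubated 10 min at 37C, then NADPH regeneration started a 60 min reaction at 37C. Luminescence was read after detection reagent, normalized to 57uM sulphaphenazole.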

In test [13] the target is Cytochrome P450 2C19 (Homo sapiens) (UniProt P33261). Description: qHTS Assay for Inhibitors and Substrates of Cytochrome P450 2C19 (AID 899). Also: potency is read from the fitted curve at half-maximal effect; nearly all actives have a fitted effect of over 60% in size. The gist of the method:
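Human CYP2C19 (5nM) with Luciferin-H EGE at 10uM (its KM) in 50mM KPO4 was preincubated with compound for 10 min at 37C. NADPH regeneration started a 60 min 37C reaction. Luciferin was read by luminescence, normalized to 57uM ketoconazole.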

The target in test [14] is Cytochrome P450 3A4 (Homo sapiens) (UniProt P08684). Description: qHTS Assay for Inhibitors and Substrates of Cytochrome P450 3A4 (AID 884). Also: potency is read from the fitted curve at half-maximal effect; nearly all actives have a fitted effect of over 50% in size. An outline of the steps: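 20 nM human CYP3A4 with 25 uM Luciferin-PPXE (at KM) in 200 mM KPO4, preincubated 10 min with compound; NADPH regeneration started a 60 min RT reaction. Luciferin detected by luminescence, normalized to 57 uM ketoconazole as full inhibition.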
Cytochrome P450 3A4 (Homo sapiens), sequence (P08684 whole entry, looked up): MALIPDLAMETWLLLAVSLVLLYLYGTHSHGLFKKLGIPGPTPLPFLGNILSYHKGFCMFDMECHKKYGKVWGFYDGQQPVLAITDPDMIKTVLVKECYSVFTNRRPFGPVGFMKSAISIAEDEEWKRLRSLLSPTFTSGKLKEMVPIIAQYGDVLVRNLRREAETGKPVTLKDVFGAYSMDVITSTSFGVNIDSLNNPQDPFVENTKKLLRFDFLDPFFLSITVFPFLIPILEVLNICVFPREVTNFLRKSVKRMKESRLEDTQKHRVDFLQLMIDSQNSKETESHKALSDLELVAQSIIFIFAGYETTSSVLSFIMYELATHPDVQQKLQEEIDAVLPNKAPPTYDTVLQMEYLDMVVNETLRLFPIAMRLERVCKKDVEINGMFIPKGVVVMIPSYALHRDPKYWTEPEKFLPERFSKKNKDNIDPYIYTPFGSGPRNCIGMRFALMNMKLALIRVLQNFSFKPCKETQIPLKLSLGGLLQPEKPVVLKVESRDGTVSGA

DNA dC->dU-editing enzyme APOBEC-3G (Homo sapiens), sequence (Q9HC16 whole entry, looked up): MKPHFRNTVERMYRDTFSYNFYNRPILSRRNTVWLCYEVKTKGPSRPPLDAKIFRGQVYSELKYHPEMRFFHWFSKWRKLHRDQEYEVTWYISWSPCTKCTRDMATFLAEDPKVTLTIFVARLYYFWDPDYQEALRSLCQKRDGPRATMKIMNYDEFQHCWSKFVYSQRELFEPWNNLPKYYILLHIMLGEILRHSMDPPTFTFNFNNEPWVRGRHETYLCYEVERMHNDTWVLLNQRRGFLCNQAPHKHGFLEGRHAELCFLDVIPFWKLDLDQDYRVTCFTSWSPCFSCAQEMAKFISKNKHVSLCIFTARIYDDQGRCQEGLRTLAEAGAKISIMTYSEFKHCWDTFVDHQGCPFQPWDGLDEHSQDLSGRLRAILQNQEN
Ubiquitin carboxyl-terminal hydrolase 1 (Homo sapiens), sequence (O94782 whole entry, looked up): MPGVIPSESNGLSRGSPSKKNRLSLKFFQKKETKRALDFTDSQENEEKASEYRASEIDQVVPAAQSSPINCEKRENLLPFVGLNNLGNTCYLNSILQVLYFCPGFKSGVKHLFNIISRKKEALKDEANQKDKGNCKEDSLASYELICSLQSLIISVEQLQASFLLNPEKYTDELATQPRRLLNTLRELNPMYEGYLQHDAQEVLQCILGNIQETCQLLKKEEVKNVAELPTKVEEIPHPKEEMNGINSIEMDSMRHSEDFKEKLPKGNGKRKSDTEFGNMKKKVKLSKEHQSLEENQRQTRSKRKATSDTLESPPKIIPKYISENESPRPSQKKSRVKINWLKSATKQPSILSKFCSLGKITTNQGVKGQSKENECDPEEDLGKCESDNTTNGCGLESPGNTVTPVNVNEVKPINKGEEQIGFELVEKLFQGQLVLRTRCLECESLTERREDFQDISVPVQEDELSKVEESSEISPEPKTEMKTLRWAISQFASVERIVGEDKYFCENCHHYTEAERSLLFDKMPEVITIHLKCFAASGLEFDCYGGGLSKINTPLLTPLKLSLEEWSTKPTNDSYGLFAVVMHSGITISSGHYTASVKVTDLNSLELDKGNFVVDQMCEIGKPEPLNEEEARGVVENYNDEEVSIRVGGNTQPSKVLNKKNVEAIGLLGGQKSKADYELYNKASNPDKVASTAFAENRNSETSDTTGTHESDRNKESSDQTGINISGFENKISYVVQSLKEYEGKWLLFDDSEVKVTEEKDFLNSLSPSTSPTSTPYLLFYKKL
3',5'-cyclic-AMP phosphodiesterase 4B (Homo sapiens), sequence (Q07343 whole entry, looked up): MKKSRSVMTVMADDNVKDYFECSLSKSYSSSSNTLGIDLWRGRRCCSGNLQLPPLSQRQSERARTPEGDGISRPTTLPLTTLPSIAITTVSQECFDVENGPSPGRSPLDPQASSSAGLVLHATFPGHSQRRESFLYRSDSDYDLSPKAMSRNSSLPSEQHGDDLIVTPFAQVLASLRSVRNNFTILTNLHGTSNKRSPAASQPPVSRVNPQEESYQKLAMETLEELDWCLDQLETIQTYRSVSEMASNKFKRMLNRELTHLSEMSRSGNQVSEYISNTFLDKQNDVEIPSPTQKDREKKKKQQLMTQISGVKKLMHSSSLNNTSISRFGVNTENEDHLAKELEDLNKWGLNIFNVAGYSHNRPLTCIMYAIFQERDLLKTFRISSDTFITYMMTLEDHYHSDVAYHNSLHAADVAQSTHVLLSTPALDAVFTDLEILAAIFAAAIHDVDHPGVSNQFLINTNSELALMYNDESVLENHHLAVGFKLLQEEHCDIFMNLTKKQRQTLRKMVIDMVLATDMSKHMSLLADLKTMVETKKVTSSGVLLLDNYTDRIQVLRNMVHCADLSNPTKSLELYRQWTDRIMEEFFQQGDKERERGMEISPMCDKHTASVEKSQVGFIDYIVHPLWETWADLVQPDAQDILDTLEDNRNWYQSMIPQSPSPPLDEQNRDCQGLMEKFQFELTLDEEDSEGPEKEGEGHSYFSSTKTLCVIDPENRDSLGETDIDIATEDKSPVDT
Cytochrome P450 2C9 (Homo sapiens), sequence (P11712 whole entry, looked up): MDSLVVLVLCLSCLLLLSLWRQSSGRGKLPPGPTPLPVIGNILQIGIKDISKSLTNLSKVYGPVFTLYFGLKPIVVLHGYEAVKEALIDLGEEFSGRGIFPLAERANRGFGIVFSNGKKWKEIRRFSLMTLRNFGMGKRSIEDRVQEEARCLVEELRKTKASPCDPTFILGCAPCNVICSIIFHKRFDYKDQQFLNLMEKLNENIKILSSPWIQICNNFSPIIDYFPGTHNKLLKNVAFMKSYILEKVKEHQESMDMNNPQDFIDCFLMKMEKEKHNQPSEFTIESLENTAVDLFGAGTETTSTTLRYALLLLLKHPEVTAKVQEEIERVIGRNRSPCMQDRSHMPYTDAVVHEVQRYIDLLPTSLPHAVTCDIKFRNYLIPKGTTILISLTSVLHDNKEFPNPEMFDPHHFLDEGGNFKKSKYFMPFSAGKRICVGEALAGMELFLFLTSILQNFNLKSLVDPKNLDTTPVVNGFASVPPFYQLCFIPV
Cytochrome P450 2C19 (Homo sapiens), sequence (P33261 whole entry, looked up): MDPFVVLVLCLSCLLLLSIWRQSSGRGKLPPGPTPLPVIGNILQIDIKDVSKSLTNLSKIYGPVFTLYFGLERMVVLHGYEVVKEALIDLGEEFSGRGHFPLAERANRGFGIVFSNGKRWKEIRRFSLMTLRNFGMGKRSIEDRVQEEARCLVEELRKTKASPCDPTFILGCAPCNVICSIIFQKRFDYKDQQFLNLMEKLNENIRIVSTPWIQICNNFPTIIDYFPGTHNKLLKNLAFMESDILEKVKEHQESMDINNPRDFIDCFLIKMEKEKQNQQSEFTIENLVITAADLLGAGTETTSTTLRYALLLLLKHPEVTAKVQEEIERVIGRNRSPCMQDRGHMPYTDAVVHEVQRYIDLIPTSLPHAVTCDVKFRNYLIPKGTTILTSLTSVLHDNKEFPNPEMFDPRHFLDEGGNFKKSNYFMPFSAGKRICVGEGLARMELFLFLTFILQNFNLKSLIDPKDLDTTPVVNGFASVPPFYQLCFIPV

As for `CC[C@]1(O)C[C@@H]2CN(CCc3c([nH]c4ccccc34)[C@](C(=O)OC)(c3cc4c(cc3OC)N(C=O)[C@H]3[C@@](O)(C(=O)OC)[C@H](C(=O)OC)[C@@]5(CC)C=CCN6CC[C@]43[C@H]65)C2)C1`, the Potency result in test [1], in [4], in [5], in test [6], in test [7] and in [8] was “inactive” each time. The Potency in [2] and in test [3] was > 46 µM (inactive) throughout.
On to `CCCCCCCCCCCCCCC[C@@H](O)[C@@H](N)CO`, for which the Potency in [1] is 25.1 µM (active); in test [2], > 46 µM (inactive); in [3] it was > 46 µM (inactive); in test [11], 7.94 µM (active); in [5] it was 31.6 µM (active). Moreover, the Potency entry in test [9], in [10], in test [6], in test [7] and in test [8] was “inactive” each time.
Take `c1ccc2cc(C3=NCCN3)ncc2c1`: the Potency in test [1] was 0.501 µM (active); in [2] it was > 46 µM (inactive); in test [3], > 46 µM (inactive). Besides, the Potency entry in test [9], in [10], in [5], in test [6], in test [7] and in test [8] was “inactive” in each case.
For `C[N+]1(C)CCc2cc3c(cc2[C@@H]1[C@@H]1C(=O)Oc2c1ccc1c2OCO1)OCO3`, the Potency result is “inactive and 1.26 µM (active)” in [1]; > 46 µM (inactive) in test [2]; > 46 µM (inactive) in [3]. Also, the Potency entry in test [9], in test [10], in test [4], in test [7] and in [8] was “inactive” throughout.
Consider `N[C@H](Cn1ccc(=O)n(Cc2ccccc2C(=O)O)c1=O)C(=O)O`, for which the Potency entry in [1], in test [9], in test [10], in test [5], in [6] and in [7] was “inactive” throughout. For the same compound, in test [8], the Potency result was “inactive”. Also, the Potency in test [2] and in [3] was > 46 µM (inactive) throughout.
`CC(C)(C)Cn1nc(-c2ccc(Cl)cc2)c2c(N)ncnc21`: the Potency was 0.158 µM (active) in test [1], > 46 µM (inactive) in test [2] and > 46 µM (inactive) in [3]. Further, the Potency entry in test [5], in test [6], in test [7] and in test [8] was “inactive” each time.
As for `Clc1cccc(Nc2nnc(-c3ccccc3)c3ccccc23)c1`, the Potency in test [1] is 1.26 µM (active); in test [2], > 46 µM (inactive); in [3] it was > 46 µM (inactive); in test [12], 3.98 µM (active); in test [13] it was 0.794 µM (active). Also, the Potency result in test [9], in [4], in [6], in test [7] and in [8] was “inactive” each time.
For the compound `CN1Cc2c(C(=O)OC(C)(C)C)ncn2-c2ccsc2C1=O`, the Potency in test [1] was 15.8 µM (active); in test [2], > 46 µM (inactive); in test [3], > 46 µM (inactive); in [12] it was 5.01 µM (active); in [13], 1.26 µM (active). Moreover, the Potency result in test [9], in test [5], in test [6], in test [7] and in [8] was “inactive” in each case.
For `COc1ccccc1N1CCN(C[C@@H](C(=O)NC(C)(C)C)c2ccccc2)CC1`, the results for the Potency in test [1], in [2] and in test [3] were 0.631 µM (active), > 46 µM (inactive) and > 46 µM (inactive), respectively. The Potency entry in test [5], in test [6], in test [7] and in test [8] was “inactive” throughout.
For the compound `CCOC(OCC)P(=O)(O)CCCNCc1ccc(Cl)c(Cl)c1`, the Potency entry in [1], in [9], in test [7] and in test [8] was “inactive” in each case. The Potency in test [2] and in [3] was > 46 µM (inactive) each time.
On to `CCCCCCCCCCCCCCCC(=O)NC(C)C`, for which the Potency result in [1], in [9], in test [10], in test [6], in test [7] and in [8] was “inactive” throughout. Moreover, the Potency in [2] and in test [3] was > 46 µM (inactive) each time.
Consider `O=C(Cc1ccccc1)Nc1nc2ccc(Cl)cc2c2nc(-c3ccco3)nn12`, for which the Potency in test [1] is 0.2 µM (active); in [2], > 46 µM (inactive); in test [3], > 46 µM (inactive); in test [12], 3.16 µM (active); in test [13], 1.58 µM (active); in [6], 21.1 µM (active). Also, the Potency result in test [9], in test [10], in test [4], in test [5], in [7] and in test [8] was “inactive” in each case.
For `CCCCCCc1c(C[C@H](N)C(=O)O)o[nH]c1=O`, the Potency is 31.6 µM (active) in test [1], > 46 µM (inactive) in test [2] and > 46 µM (inactive) in [3]. The Potency entry in test [9], in test [10], in [5], in test [6], in test [7] and in test [8] was “inactive” each time.
For `COC(=O)/C=C\c1cc(O)ccc1O`, the Potency was 3.98 µM (active) in test [1]; > 46 µM (inactive) in [2]; > 46 µM (inactive) in test [3]; 7.94 µM (active) in test [12]; 18.8 µM (active) in test [6]. The Potency entry in test [9], in [10], in test [5], in test [7] and in test [8] was “inactive” in each case.
As for `CSc1nc(NC2CCCC2)c([N+](=O)[O-])c(NC2CCCC2)n1`, the Potency in test [1] was 3.98 µM (active); in test [2], > 46 µM (inactive); in test [3], > 46 µM (inactive); in [12], 2 µM (active); in test [13], 5.01 µM (active). Also, the Potency entry in test [9], in test [10], in test [6], in [7] and in test [8] was “inactive” each time.
Consider `NCCCCCCCCCCNS(=O)(=O)c1cccc2c(Cl)cccc12`, for which the Potency in test [1] was 15.8 µM (active); in test [2] it was > 46 µM (inactive); in test [3], > 46 µM (inactive); in test [12], 0.0501 µM (active); in test [14], 2.51 µM (active); in test [11] it was 1.26 µM (active). In [13], the Potency was 0.0794 µM (active). In addition, the Potency entry in test [9], in test [4], in test [6], in [7] and in test [8] was “inactive” in each case.
As for `CCCCC#Cc1nc(NC)c2ncn([C@@H]3O[C@@H](CO)[C@H](O)[C@H]3O)c2n1`, the Potency in test [1] was 31.6 µM (active); in [2] it was > 46 µM (inactive); in [3], > 46 µM (inactive); in [12], 0.631 µM (active). Moreover, the Potency entry in test [9], in test [10], in test [5], in [6], in test [7] and in [8] was “inactive” throughout.
For `CCc1cc2c(c(CC)n1)CCC(=O)N2Cc1ccc(-c2ccccc2-c2nn[nH]n2)cc1`, the Potency result in test [1], in test [9], in test [4], in test [6], in [7] and in test [8] was “inactive” in each case. In addition, the Potency in test [2] is > 46 µM (inactive); in test [3], > 46 µM (inactive); in [13], 5.01 µM (active).
Take `OC[C@@H](O)COc1cccc2ccccc12`: the Potency in test [1] was 0.631 µM (active); in test [2], > 46 µM (inactive); in [3], > 46 µM (inactive). In addition, the Potency result in test [10], in test [5], in [6], in test [7] and in test [8] was “inactive” throughout.

These data come from PubChem BioAssay (NCATS).
